The structures appear in SMILES notation. Results filed as inconclusive are left out. Calls of active or inactive are those of the source. The call rests on the fitted dose curve; in most records, active means well fitted inhibition curve with a large enough effect; inconclusive means small, poorly fitted or top-dose-only effect; inactive means no such curve, though single readings can be large or run the other way.

These results are taken from PubChem BioAssay AID651791 (National Center for Advancing Translational Sciences (NCATS), 2012).
Potency means the concentration at half of the fitted maximal effect.

The assay in a line: InCell qHTS Assay for Inhibitors of the mTORC1 Signaling Pathway in MEF (Tsc2-/-, p53-/-) Cells: Hit Validation.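 Further: phospho-S6 Ser235/236 signal normalized to propidium iodide cell count per well; nearly all actives have a fitted effect of over 75% in size.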 To be noted: phospho-rpS6 immunofluorescence, 24 h; activity change, negative = inhibition: at 38.3 µM (top of the series).
For the compound `CC(C)CCNC(=O)C(=O)Nc1c2c(nn1-c1ccc(Cl)cc1)CSC2`, the Potency was 18.5 µM (active).

Turning to `CCCS(=O)(=O)c1ncc(Cl)c(C(=O)N2CCN(c3ccc(OC)cc3)CC2)n1`, the Potency was 1.85 µM (active).

Regarding `CCCCS(=O)(=O)c1nc(-c2ccc(Br)cc2)cc(-c2ccccc2)c1C#N`, the Potency is 16.5 µM (active).

On to `COc1ccc(CCN2C(=O)c3[nH]nc(-c4ccccc4O)c3C2c2ccc(OC)c(OC)c2)cc1` (stereo not drawn), for which the activity change, negative = inhibition was -100%.

Turning to `CCC1CN(C(=O)NCc2ccc(F)cc2)c2cc(C)ccc2O1` (stereo not drawn), the activity change, negative = inhibition was -100%.

For `CCCC1=Nc2cc(C(=O)NC3CCCC3)ccc2Sc2ccc(C)cc21`, the activity change, negative = inhibition was -100%.

Turning to `CCc1nn(CC(=O)NCc2ccccc2)c(=O)c2cccn12`, the activity change, negative = inhibition is -100%.

`CCc1nnc(NC(=O)c2nc(S(=O)(=O)Cc3cccc(C)c3)ncc2Cl)s1`: the Potency is 4.14 µM (active).

Take `CN(C)c1ccc(Nc2nc3ccccc3n3nnnc23)cc1`: the activity change, negative = inhibition is -0.0295%.

Regarding `CCOC(=O)c1c(NC(=O)COc2ccc(OC)cc2)sc(C(=O)N(CC)CC)c1C`, the activity change, negative = inhibition is -100%.

On to `COc1ccc(S(=O)(=O)N(CCc2ccccc2)CC(=O)Nc2cccc(OC)c2)cc1`, for which the activity change, negative = inhibition is -100%.

Take `COc1ccc(C(C(=O)Nc2ccc(C(C)C)cc2)N(C)C(=O)Cc2cccs2)cc1` (stereo not drawn): the activity change, negative = inhibition is -100%.

For `CCc1ccc(S(=O)(=O)N(C(=O)c2ccncc2)c2ccc3oc(C)c(C(=O)OC)c3c2)cc1`, the activity change, negative = inhibition is -100%.

As to `CCOC(=O)c1ccc(N2C(=O)c3n[nH]c(C)c3C2c2cccc(Br)c2)cc1` (stereo not drawn), the activity change, negative = inhibition was -100%.

Consider `Cc1ccc(-c2csc(-c3cc4c([nH]c3=O)CC(c3ccccc3)CC4=O)n2)cc1` (stereo not drawn), for which the activity change, negative = inhibition is -100%.

Regarding `COc1ccccc1NC(=O)C1=C(C)Nc2nc(SCc3ccccc3)nn2C1c1cccs1` (stereo not drawn), the activity change, negative = inhibition was -100%.

Regarding `CCc1ccc(OCC(=O)N(Cc2ccc(C)cc2)Cc2ccco2)cc1`, the activity change, negative = inhibition was -100%.

With `Cc1cccc(CN2CCc3nc(N4CCN(c5ccccn5)CC4)ncc3C2)c1`, the activity change, negative = inhibition was -100%.

In the case of `Cc1cccc(N2CCN(C(=O)C3CCN(C(=O)c4cc5sccc5n4C)CC3)CC2C)c1` (stereo not drawn), the activity change, negative = inhibition was -100%.

Turning to `CCOc1ccc(NC(=O)CSc2oc(-c3ccc(F)cc3)nc2S(=O)(=O)c2ccc(C)cc2)cc1`, the Potency was 4.65 µM (active).

With `Cc1ccc(S(=O)(=O)Nc2ccc3c(c2)c(C(=O)OC(C)C)c(C)n3S(=O)(=O)c2ccc(C)cc2)cc1`, the activity change, negative = inhibition is -100%.

Take `Cn1ccc2c(OCC(=O)Nc3ccc(OC(F)(F)F)cc3)cccc2c1=O`: the activity change, negative = inhibition was -100%.

Consider `CCS(=O)(=O)c1ncc(Cl)c(C(=O)N2CCN(c3cccc(Cl)c3)CC2)n1`, for which the Potency is 2.61 µM (active).

In the case of `CCc1ccc(OCC(=O)Nc2ccc3oc(-c4ccc(OC)cc4)nc3c2)cc1`, the activity change, negative = inhibition is -100%.

For `CCCOC(=O)c1c(C)oc2c1cc(NS(=O)(=O)c1ccc(OCC)cc1)c1ccccc12`, the activity change, negative = inhibition is -15.2%.

As to `Oc1ccc(NCc2ccc(OCc3ccccc3Cl)cc2)cc1`, the activity change, negative = inhibition was -100%.

In the case of `CC(C)N(C(=O)CSc1nc2ccc(Cl)cc2[nH]1)c1ccccc1`, the activity change, negative = inhibition was -100%.

As for `CCNS(=O)(=O)c1ccc(NC(=O)CSc2nc(-c3ccco3)cc(C(F)(F)F)n2)cc1`, the activity change, negative = inhibition was -13.9%.

In the case of `O=C(CN(CCc1ccccc1)S(=O)(=O)c1ccccc1)NCc1ccc(Cl)cc1`, the activity change, negative = inhibition was -100%.

As to `COc1cccc(/C=C(\C#N)c2nc3ccc(C)cc3[nH]2)c1`, the activity change, negative = inhibition is -100%.

With `C#CCN1C(=O)C(O)(CC(=O)c2ccc(OC)c(OC)c2)c2cc(Br)ccc21` (stereo not drawn), the activity change, negative = inhibition was -100%.

Consider `Cc1ccc(-c2nnc(Nc3cccc(Cl)c3)c3ccccc23)cc1S(=O)(=O)N1CCN(C)CC1`, for which the activity change, negative = inhibition was -100%.

As to `CCNC(=O)c1c(NC(=O)c2nc(S(=O)(=O)CC)ncc2Cl)sc2c1CCCC2`, the Potency was 2.07 µM (active).

In the case of `CCCN1CCN(c2ncnc3sc(C(=O)Nc4ccc(OC(F)(F)F)cc4)c(C)c23)CC1`, the activity change, negative = inhibition was -100%.

On to `O=C(C1CCN(c2nc3ccccc3[nH]2)CC1)N1CCN(c2cccc(Cl)c2)CC1`, for which the activity change, negative = inhibition is -100%.

In the case of `FC(F)(F)c1cccc(Nc2c3c(nc4ccc(Cl)cc24)CCC3)c1`, the activity change, negative = inhibition was -100%.

`Cc1nn(CCCC(=O)NCc2ccccc2)c(=O)c2c1sc1ccccc12`: the activity change, negative = inhibition is -100%.

As to `Cc1cccc(NC(=O)c2c(N)sc3c2CCC(C)C3)c1` (stereo not drawn), the activity change, negative = inhibition is -100%.
